Results from the supplement of paper PMC10849652.
The full data set covers some 7,900 targets. This sample favours those with a hit. About 0.6% of all pairs of compound and target were hits. Unmarked numbers belong to inactive results.

Experiments:
Assay in all cases: log2 fold change, soluble protein after heating vs DMSO (PISA); higher = thermal stabilisation; K562 cells, 10 uM, 30 min; active = over 0.2 and 3.5 SD of the protein, either way, in both replicates (recomputed)
[1] = compound: COC1=CC=C(C=C1)CN2C=CC3=C2C=C(C=C3)C(=O)NO
Procedure, shortened: (§1)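 Soluble protein was defined as the supernatant after 21,000xg for 90 min. It came from K562 cells at 2×10^6 cells/mL given 10 μM compound for 30 min, heated in aliquots for 3 min across 48°C-58°C, pooled, and extracted in PBS with 0.5% NP-40 at 4°C, and was quantified by TMTpro 16plex LC-MS/MS with equalised channel sums. Thermal stability against control samples, from duplicates, is reported as log2 fold change.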

filanesib = compound: CON(C)C(=O)N1N=C(c2cc(F)ccc2F)S[C@@]1(CCCN)c1ccccc1 [filanesib]
Procedure, shortened: as §1

zotarolimus = compound: CO[C@H]1C[C@@H]2CC[C@@H](C)[C@@](O)(O2)C(=O)C(=O)N2CCCC[C@H]2C(=O)O[C@H]([C@H](C)C[C@@H]2CC[C@H](n3cnnn3)[C@H](OC)C2)CC(=O)[C@H](C)/C=C(\C)[C@@H](O)[C@@H](OC)C(=O)[C@H](C)C[C@H](C)/C=C/C=C/C=C/1C [zotarolimus]
Procedure, shortened: as §1

idasanutlin = compound: COc1cc(C(=O)O)ccc1NC(=O)[C@@H]1N[C@@H](CC(C)(C)C)[C@](C#N)(c2ccc(Cl)cc2F)[C@H]1c1cccc(Cl)c1F [idasanutlin]
Procedure, shortened: as §1

alisertib = compound: COc1cc(Nc2ncc3c(n2)-c2ccc(Cl)cc2C(c2c(F)cccc2OC)=NC3)ccc1C(=O)O [alisertib]
Procedure, shortened: as §1

[2] = compound: COc1cc2nc(-c3cc(F)ccc3O)nc(N[C@@H]3CNC[C@H]3C(C)(C)O)c2cc1OC
Procedure, shortened: as §1

gefitinib = compound: COc1cc2ncnc(Nc3ccc(F)c(Cl)c3)c2cc1OCCCN1CCOCC1 [gefitinib]
Procedure, shortened: as §1

[3] = compound: COc1cccc2cc(-c3nc([C@H]4CC[C@H](C(=O)O)CC4)n4ncnc(N)c34)[nH]c12
Procedure, shortened: as §1

lapatinib = compound: CS(=O)(=O)CCNCc1ccc(-c2ccc3ncnc(Nc4ccc(OCc5cccc(F)c5)c(Cl)c4)c3c2)o1 [lapatinib]
Procedure, shortened: as §1

pictilisib = compound: CS(=O)(=O)N1CCN(Cc2cc3nc(-c4cccc5[nH]ncc45)nc(N4CCOCC4)c3s2)CC1 [pictilisib]
Procedure, shortened: as §1

Chain of UniProt Q6NZI2 (Q6NZI2 whole entry, looked up): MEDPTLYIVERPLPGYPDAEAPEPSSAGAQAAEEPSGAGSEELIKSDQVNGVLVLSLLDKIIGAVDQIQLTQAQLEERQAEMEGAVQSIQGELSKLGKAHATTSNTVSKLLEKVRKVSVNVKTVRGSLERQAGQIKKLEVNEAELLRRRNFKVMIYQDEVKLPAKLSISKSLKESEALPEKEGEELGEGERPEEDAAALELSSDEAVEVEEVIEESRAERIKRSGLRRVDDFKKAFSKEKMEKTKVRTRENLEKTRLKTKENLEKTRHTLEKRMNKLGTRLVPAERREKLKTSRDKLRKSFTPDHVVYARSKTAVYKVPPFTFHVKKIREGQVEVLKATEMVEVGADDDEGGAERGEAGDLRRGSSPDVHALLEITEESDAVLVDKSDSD
Chain of UniProt P12277 (P12277 whole entry, looked up): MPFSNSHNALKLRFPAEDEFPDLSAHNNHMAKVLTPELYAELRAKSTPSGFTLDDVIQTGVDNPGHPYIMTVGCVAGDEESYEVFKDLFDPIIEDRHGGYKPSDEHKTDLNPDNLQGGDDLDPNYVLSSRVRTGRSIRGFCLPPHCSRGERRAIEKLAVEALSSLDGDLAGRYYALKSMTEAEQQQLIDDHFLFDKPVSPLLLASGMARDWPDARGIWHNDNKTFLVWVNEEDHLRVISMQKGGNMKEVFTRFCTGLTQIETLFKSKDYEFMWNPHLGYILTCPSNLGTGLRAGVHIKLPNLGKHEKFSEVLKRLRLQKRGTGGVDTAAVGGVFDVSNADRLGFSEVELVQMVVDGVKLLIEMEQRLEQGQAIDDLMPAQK
Chain of UniProt Q96RR4 (Q96RR4 whole entry, looked up): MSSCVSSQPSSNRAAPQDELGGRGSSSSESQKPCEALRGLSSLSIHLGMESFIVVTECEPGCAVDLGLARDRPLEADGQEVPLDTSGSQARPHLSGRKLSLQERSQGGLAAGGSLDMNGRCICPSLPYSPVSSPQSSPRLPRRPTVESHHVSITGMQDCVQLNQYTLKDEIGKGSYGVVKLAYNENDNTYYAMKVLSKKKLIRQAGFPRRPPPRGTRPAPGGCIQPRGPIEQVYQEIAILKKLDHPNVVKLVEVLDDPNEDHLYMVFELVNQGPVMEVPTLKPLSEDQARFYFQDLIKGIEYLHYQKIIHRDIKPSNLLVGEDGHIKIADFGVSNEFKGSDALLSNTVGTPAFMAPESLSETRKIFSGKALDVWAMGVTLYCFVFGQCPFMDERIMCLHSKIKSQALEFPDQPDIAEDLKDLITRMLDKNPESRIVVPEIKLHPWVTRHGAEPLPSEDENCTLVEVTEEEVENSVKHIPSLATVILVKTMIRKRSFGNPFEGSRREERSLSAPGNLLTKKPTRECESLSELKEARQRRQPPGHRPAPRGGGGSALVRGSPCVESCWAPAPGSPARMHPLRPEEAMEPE
Chain of UniProt P24311 (P24311 whole entry, looked up): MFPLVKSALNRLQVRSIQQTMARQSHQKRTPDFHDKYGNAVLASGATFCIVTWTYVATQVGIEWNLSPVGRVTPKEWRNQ
Chain of UniProt Q16630 (Q16630 whole entry, looked up): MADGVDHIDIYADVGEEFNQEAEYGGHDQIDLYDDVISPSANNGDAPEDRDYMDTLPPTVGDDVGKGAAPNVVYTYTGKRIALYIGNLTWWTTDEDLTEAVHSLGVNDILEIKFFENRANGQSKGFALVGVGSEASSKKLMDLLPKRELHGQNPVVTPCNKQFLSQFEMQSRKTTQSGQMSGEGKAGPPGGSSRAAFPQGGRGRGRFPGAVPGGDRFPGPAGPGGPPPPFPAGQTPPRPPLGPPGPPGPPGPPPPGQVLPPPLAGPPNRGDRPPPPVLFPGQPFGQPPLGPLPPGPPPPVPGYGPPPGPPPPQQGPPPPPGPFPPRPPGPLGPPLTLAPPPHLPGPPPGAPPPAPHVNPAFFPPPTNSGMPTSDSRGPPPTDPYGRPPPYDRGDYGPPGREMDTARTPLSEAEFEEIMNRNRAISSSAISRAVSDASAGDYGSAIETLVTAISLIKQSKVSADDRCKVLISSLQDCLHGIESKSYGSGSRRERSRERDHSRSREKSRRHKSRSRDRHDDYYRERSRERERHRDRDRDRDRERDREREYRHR
Chain of UniProt O43405 (O43405 whole entry, looked up): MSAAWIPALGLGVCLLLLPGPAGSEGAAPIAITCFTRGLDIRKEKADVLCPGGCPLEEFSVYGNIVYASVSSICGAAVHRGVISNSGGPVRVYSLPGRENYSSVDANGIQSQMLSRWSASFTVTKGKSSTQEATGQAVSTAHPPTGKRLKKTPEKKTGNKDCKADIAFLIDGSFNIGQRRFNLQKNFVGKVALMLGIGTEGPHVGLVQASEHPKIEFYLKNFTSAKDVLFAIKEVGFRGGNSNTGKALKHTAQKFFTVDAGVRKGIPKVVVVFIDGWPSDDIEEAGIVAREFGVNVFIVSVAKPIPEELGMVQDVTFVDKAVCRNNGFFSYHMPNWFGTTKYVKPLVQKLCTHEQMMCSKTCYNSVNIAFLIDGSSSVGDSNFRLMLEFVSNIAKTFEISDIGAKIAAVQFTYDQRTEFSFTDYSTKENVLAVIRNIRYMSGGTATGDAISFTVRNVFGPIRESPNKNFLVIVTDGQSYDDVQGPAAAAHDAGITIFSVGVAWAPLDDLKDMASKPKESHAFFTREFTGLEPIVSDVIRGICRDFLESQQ
Chain of UniProt Q8IWY9 (Q8IWY9 whole entry, looked up): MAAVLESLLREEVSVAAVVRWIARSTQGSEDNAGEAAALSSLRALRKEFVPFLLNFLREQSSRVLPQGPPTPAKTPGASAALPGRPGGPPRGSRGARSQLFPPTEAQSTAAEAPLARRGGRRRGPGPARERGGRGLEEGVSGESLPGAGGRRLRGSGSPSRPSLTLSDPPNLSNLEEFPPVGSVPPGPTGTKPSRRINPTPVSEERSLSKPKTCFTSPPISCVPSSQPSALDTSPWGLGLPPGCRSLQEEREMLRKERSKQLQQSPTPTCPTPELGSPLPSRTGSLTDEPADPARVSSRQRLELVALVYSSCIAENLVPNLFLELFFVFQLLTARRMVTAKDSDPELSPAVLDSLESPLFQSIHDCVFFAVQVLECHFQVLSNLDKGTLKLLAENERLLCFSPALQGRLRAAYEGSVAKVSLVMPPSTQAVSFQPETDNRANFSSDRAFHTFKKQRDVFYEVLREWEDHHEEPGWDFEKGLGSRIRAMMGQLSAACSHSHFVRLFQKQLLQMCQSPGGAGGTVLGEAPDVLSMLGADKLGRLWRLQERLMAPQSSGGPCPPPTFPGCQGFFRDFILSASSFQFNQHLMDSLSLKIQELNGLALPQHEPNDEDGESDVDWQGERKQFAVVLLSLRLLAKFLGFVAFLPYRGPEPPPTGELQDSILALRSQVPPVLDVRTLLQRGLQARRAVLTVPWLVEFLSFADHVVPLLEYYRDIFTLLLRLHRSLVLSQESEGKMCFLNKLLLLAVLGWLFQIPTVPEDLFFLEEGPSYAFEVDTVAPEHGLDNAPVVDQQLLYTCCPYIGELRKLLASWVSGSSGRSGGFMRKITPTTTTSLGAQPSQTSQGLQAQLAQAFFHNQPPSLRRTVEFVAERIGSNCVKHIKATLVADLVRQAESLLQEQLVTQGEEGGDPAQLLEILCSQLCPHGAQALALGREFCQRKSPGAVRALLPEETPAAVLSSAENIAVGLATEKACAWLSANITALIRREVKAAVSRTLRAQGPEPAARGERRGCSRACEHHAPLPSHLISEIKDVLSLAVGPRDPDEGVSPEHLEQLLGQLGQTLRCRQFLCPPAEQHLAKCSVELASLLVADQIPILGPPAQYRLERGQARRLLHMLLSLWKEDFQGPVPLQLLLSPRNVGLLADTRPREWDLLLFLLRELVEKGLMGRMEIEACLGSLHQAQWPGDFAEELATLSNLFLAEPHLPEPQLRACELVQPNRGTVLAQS
Chain of UniProt O75390 (O75390 whole entry, looked up): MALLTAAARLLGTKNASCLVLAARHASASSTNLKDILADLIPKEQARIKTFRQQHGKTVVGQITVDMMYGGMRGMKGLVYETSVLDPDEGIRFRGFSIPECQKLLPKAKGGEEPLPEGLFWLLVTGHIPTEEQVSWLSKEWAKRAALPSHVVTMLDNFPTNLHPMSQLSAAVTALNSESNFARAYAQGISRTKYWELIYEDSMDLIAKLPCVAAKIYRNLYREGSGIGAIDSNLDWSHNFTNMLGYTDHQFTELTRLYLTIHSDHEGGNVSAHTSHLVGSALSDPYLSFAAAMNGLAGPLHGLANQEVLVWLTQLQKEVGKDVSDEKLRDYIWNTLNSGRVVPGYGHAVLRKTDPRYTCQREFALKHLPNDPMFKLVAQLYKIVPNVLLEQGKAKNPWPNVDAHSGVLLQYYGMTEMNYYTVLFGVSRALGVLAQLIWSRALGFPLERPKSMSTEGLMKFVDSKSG
Chain of UniProt Q9NPF2 (Q9NPF2 whole entry, looked up): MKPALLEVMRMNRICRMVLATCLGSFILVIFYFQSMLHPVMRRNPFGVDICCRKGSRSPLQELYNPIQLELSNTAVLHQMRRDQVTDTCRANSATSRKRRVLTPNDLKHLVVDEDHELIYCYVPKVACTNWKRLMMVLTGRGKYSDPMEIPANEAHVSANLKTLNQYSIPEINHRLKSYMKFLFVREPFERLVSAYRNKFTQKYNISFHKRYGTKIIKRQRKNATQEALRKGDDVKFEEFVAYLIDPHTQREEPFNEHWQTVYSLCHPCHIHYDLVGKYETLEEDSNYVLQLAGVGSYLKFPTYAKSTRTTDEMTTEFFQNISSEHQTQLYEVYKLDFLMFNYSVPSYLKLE
Chain of UniProt P67870 (P67870 whole entry, looked up): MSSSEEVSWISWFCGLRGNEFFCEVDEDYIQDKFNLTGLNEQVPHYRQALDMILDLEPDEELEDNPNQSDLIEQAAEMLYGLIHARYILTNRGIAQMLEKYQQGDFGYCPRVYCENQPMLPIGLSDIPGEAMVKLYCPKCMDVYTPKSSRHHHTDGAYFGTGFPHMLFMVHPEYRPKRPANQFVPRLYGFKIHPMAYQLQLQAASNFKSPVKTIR
Chain of UniProt O15182 (O15182 whole entry, looked up): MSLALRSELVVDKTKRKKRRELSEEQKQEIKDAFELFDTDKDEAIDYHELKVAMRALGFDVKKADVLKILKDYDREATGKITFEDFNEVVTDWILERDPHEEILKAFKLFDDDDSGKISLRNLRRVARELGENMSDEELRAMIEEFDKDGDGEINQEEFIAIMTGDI

Row | Target | log2 fold change [1] | log2 fold change (filanesib) | log2 fold change (zotarolimus) | log2 fold change (idasanutlin) | log2 fold change (alisertib) | log2 fold change [2] | log2 fold change (gefitinib) | log2 fold change [3] | log2 fold change (lapatinib) | log2 fold change (pictilisib)
1 | COCH (UniProt O43405) | -0.018 | 0.024 | -0.018 | 0.077 | -0.063 | -0.144 | 0.131 | -0.078 | 0.049 | 0.001
2 | CETN3 (UniProt O15182) | -0.211 | -0.026 | 0.041 | 0.068 | -0.058 | 0.161 | -0.001 | 0.072 | -0.175 | 0.061
3 | CPSF6 isoform 2 (UniProt Q16630) | -0.03 | 0.036 | 0.016 | 0.034 | -0.046 | 0.063 | 0.023 | 0.025 | -0.016 | 0.055
4 | CERT isoform 3 (UniProt Q9Y5P4) | -0.025 | 0.001 | 0.2 | -0.145 | -0.064 | -0.201 | 0.157 | -0.004 | 0.247 | 0.186
5 | CCNB1 (UniProt P14635) | -0.006 | -0.035 | -0.009 | 0.003 | -0.061 | 0.015 | -0.009 | 0.017 | -0.044 | 0.002
6 | COX7B (UniProt P24311) | 0.112 | 0.028 | -0.003 | -0.012 | 0.038 | -0.018 | 0.023 | 0.094 | -0.009 | -0.039
7 | CHAMP1 (UniProt Q96JM3) | -0.001 | -0.008 | 0.07 | 0.005 | 0.006 | 0.025 | 0.029 | 0.022 | -0.065 | 0.107
8 | CIT isoform 4 (UniProt O14578) | -0.099 | 0.055 | -0.003 | 0.027 | -0.036 | -0.228 (active) | -0.12 | -0.06 | 0.031 | -0.044
9 | C19orf53 (UniProt Q9UNZ5) | -0.225 | 0.375 | 0.042 | 0.209 | -0.086 | -0.067 | -0.045 | -0.167 | 0.184 | -0.073
10 | CCNT1 (UniProt O60563) | -0.05 | 0.13 | 0.044 | 0.109 | -0.093 | -0.371 (active) | 0.021 | -0.158 | 0.098 | -0.049
11 | COPS8 (UniProt Q99627) | 0.006 | 0.023 | 0.045 | -0.017 | 0.042 | -0.078 | -0.028 | 0.117 | -0.01 | -0.014
12 | CAMK2G isoform 6 (UniProt Q13555) | -0.018 | 0.269 | 0.039 | -0.101 | -0.173 | -0.032 | -0.006 | -0.204 | 0.12 | 0.141
13 | CAMKK2 (UniProt Q96RR4) | -0.063 | 0.085 | -0.077 | -0.091 | -0.377 | 0.12 | 0.019 | 0.015 | 0.025 | 0.035
14 | CSTF3 (UniProt Q12996) | -0.008 | -0.041 | -0.033 | -0.087 | -0.056 | 0.176 | -0.005 | 0.022 | -0.012 | 0.066
15 | CSNK2B (UniProt P67870) | 0.113 | -0.006 | -0.002 | -0.026 | -0.013 | -0.196 | -0.013 | 0.028 | 0.04 | 0.079
16 | CHERP (UniProt Q8IWX8) | 0.04 | 0.266 | 0.051 | 0.063 | 0.002 | -0.227 | -0.02 | 0.002 | -0.023 | 0.038
17 | CDK9 isoform 2 (UniProt P50750) | -0.103 | 0.154 | 0.015 | 0.114 | -0.093 | -0.182 | -0.031 | -0.067 | -0.055 | 0.014
18 | CDKN1B (UniProt P46527) | 0.085 | -0.02 | -0.007 | -0.033 | 0.068 | 0.104 | 0.124 | -0.076 | -0.03 | -0.02
19 | CHMP4C (UniProt Q96CF2) | 0.163 | 0.014 | -0.028 | -0.001 | 0.037 | 0.064 | -0.014 | 0.02 | -0.027 | -0.005
20 | CD81 (UniProt P60033) | -0.051 | 0.049 | 0.003 | -0.014 | -0.007 | 0.008 | 0.043 | 0.052 | -0.032 | 0.138
21 | CPQ (UniProt Q9Y646) | -0.014 | -0.05 | -0.058 | -0.093 | -0.054 | 0.01 | 0.038 | 0.047 | -0.014 | 0.027
22 | CHST11 (UniProt Q9NPF2) | 0.153 | 0.016 | 0.061 | -0.016 | -0.248 | -0.19 | -0.013 | 0.012 | 0.297 | -0.025
23 | CDAN1 (UniProt Q8IWY9) | -0.032 | -0.017 | 0.008 | -0.088 | -0.041 | -0.044 | -0.034 | 0.185 | 0.005 | 0.011
24 | COX15 (UniProt Q7KZN9) | 0.04 | -0.046 | 0.005 | -0.055 | -0.054 | -0.012 | -0.001 | 0.052 | 0.001 | 0.071
25 | CA8 (UniProt P35219) | 0.046 | -0.055 | 0.09 | -0.073 | -0.112 | -0.086 | 0.023 | 0.032 | 0.008 | 0.173
26 | CAVIN1 (UniProt Q6NZI2) | -0.012 | 0.109 | 0 | 0.15 | -0.098 | -0.107 | -0.1 | -0.159 | 0.089 | -0.094
27 | CKB (UniProt P12277) | -0.031 | -0.097 | 0.061 | -0.047 | -0.093 | -0.007 | 0.002 | 0.01 | 0.016 | 0.022
28 | CS (UniProt O75390) | 0.012 | -0.172 | 0.011 | -0.033 | -0.013 | -0.139 | 0.041 | 0.059 | -0.027 | 0.099
